According to PubChem BioAssay (NCI):
“And” between values parts separate entries of the source, which are not always exact repeats. Identical values can stand only once. The panel holds about 79,000 compounds, 15% with a hit somewhere; the sample as a whole holds those more often. The source holds several records for some structures; these can differ, active in one and inactive in another. The source made the active and inactive calls. No stated cut-off is given here; in the data, active means growth inhibition above about 70%; inactive means the rest.

experiment: NCI Yeast Anticancer Drug Screen. Data for the mec2-1 strain (AID 157); details: S. cerevisiae mec2-1 strain, at 33.0 µM, stronger effect = higher value
In short: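 Cells of the genetically defined mec2-1 yeast strain are incubated with test compound. Inhibition of growth is calculated against vehicle-treated controls.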

Question: Which growth inhibition does the source give for `CN(C)c1ccc(C2CC(C)(O)Oc3cc4c(cc32)OCO4)cc1` (stereo unspecified) here?
Answer: 4% (inactive)

Question: With `O=P(NC1CCCCC1)(OCc1ccccc1)OCc1ccccc1` as the molecule, how does the growth inhibition read?
Answer: 10% (inactive)

Question: For `COc1oc(C(=O)NC2CCCCC2)c(-c2ccc(Cl)cc2)c1S(=O)(=O)c1ccccc1`, which growth inhibition is on record?
Answer: 92% (active)

Question: For `C[Si](C)(C)/C=C/CCNC(C#N)c1ccccc1` (stereo unspecified), which growth inhibition is on record?
Answer: 23% (inactive)

Question: With `CCOc1ccc(NC(=O)C2=C(C)NC(C)=C(C(=O)Nc3ccc(OCC)cc3)C2c2cccc([N+](=O)[O-])c2)cc1` as the molecule, how does the growth inhibition read?
Answer: 36% (inactive)

Question: For `CN(C)CCOC1(Cc2ccc(F)cc2)CCC(C(C)(C)C)CC1` (stereo unspecified), which growth inhibition is on record?
Answer: 19% (inactive)

Question: For `CC1(C)CC(=O)C(/C=N/c2nc(-c3ccccc3)cs2)=C(O)C1`, which growth inhibition is on record?
Answer: 35% (inactive)

Question: For `CC(=O)Nc1ccc2c(c1)Cc1cc(N=C3C=CC(=O)O3)ccc1-2`, which growth inhibition is on record?
Answer: 99% (active)

Question: With `O=C1C=C(Cl)C(=O)C(c2ccc(Cl)cc2)=C1` as the molecule, how does the growth inhibition read?
Answer: 98% (active)

Question: With `CNCCCNc1c2ccccc2nc2cccc([N+](=O)[O-])c12` as the molecule, how does the growth inhibition read?
Answer: 95% (active)

Question: With `CCCCCCCCCCCC(O)S(=O)(=O)O` (stereo unspecified) as the molecule, how does the growth inhibition read?
Answer: -1% (inactive)

Question: With `CC(C)OC(=O)c1ccc(CCc2cc(O)c(Br)cc2O)cc1` as the molecule, how does the growth inhibition read?
Answer: 32% (inactive)

Question: For `CCc1cc(O)c(Cl)c(C)c1Cl`, which growth inhibition is on record?
Answer: 3% (inactive)

Question: For `CSc1nc(C)c(CCOC(C)=O)c(N=P(c2ccccc2)(c2ccccc2)c2ccccc2)n1`, which growth inhibition is on record?
Answer: 1% (inactive)

Question: Which growth inhibition does the source give for `CS(=O)(=O)SCc1ccc([N+](=O)[O-])cc1` here?
Answer: 99% (active)

Question: Which growth inhibition does the source give for `COC1=C(OC)C(=O)C(Sc2ccc3ccccc3c2)=CC1=O` here?
Answer: 95% (active)

Question: For `COc1nc2c(c(=O)n1C)N=C(c1ccccc1)[C@H](C(CC(=O)c1ccccc1)c1ccccc1)C(c1ccccc1)N2` (stereo partly specified), which growth inhibition is on record?
Answer: -4% (inactive)

Question: Which growth inhibition does the source give for `Cc1cc(-c2cc(C)c(O)c(C(C)(C)C)c2)cc(C(C)(C)C)c1O` here?
Answer: -2% (inactive)

Question: Which growth inhibition does the source give for `Nc1cc(N)c(N=Nc2cccc3c(S(=O)(=O)O)cccc23)cc1N=Nc1cc([N+](=O)[O-])ccc1O` here?
Answer: -17% (inactive)

Question: With `Nc1ccc(F)cc1S` as the molecule, how does the growth inhibition read?
Answer: 81% (active)

Question: Which growth inhibition does the source give for `Brc1ccccc1-c1ncc(-c2ccccc2)o1` here?
Answer: 40% (inactive)

Question: Which growth inhibition does the source give for `COc1cc(C2SCC(=O)N2c2ccc(-c3ccc(-n4c(-c5ccccc5)nc5ccccc5c4=O)cc3)cc2)ccc1O` (stereo unspecified) here?
Answer: 2% (inactive)

Question: For `Nc1ncnc2c1ncn2C1OC(CO)CC1O` (stereo unspecified), which growth inhibition is on record?
Answer: 72% (active)

Question: For `COc1cc(CSc2ccc(O)cc2)cc(O)c1O`, which growth inhibition is on record?
Answer: -4% (inactive)

Question: With `CCOC(=O)C1N=[N+](c2ccccc2)C(=O)/C1=C\n1c(=S)[nH]c2ccc([N+](=O)[O-])cc21` (stereo unspecified) as the molecule, how does the growth inhibition read?
Answer: 7% (inactive)

Question: For `CNC(=O)OCc1c(COC(=O)NC)c2n(c1C)-c1ccc(OC)cc1CCC2`, which growth inhibition is on record?
Answer: 95% (active)

Question: With `O=C(NNc1ccccc1)c1ccc(Cl)c(Cl)c1` as the molecule, how does the growth inhibition read?
Answer: 2% (inactive)

Question: For `Cc1ccc(CC2(OCCN(C)C)CCC(C(C)(C)C)CC2)cc1` (stereo unspecified), which growth inhibition is on record?
Answer: 43% (inactive)

Question: Which growth inhibition does the source give for `C[C@]12CC[C@H](O)CC1=CC[C@@H]1C2CC[C@]2(C)C(=O)NC(=O)CC12` (stereo partly specified) here?
Answer: 14% (inactive)

Question: Which growth inhibition does the source give for `CCCC/C=C/C(C)(C(=O)OCC)C(=O)OCC` here?
Answer: 5% (inactive)

Question: For `CCc1c(Cl)c(C)cc(O)c1Cl`, which growth inhibition is on record?
Answer: 12% (inactive)

Question: For `O=C(/C=C(/c1ccccc1)N1CCCCC1)c1ccccc1`, which growth inhibition is on record?
Answer: 7% (inactive)

Question: For `CCCC(=O)Oc1ccc(/C=N/NC(N)=S)nc1`, which growth inhibition is on record?
Answer: -2% (inactive)

Question: With `CCc1nc2ccc(NCCN(C)C)c3c(=O)c4ccccc4n1c23` as the molecule, how does the growth inhibition read?
Answer: 24% (inactive)

Question: Which growth inhibition does the source give for `Cc1sc2ccc3ccccc3c2[n+]1C` here?
Answer: -11% (inactive)

Question: With `COc1c(O)c(C=O)c(Br)c(C=O)c1O` as the molecule, how does the growth inhibition read?
Answer: 47% (inactive)

Question: With `Cc1ccc(Cl)cc1NC(=O)OCCN(C)C(=O)Nc1cc(Cl)ccc1C` as the molecule, how does the growth inhibition read?
Answer: -31% (inactive)

Question: Which growth inhibition does the source give for `Cc1nc2ccccc2nc1NNc1ccccc1` here?
Answer: 11% (inactive)

same assay, conditions: S. cerevisiae mec2-1 strain, at 50.0 µM (retest, dose inferred, filed as 5.0), stronger effect = higher value

Question: With `CN(C)c1ccc(C2CC(C)(O)Oc3cc4c(cc32)OCO4)cc1` (stereo unspecified) as the molecule, how does the growth inhibition read?
Answer: 12% (inactive)

Question: For `O=P(NC1CCCCC1)(OCc1ccccc1)OCc1ccccc1`, which growth inhibition is on record?
Answer: 4% (inactive)

Question: Which growth inhibition does the source give for `COc1oc(C(=O)NC2CCCCC2)c(-c2ccc(Cl)cc2)c1S(=O)(=O)c1ccccc1` here?
Answer: 91% (active)

Question: With `C[Si](C)(C)/C=C/CCNC(C#N)c1ccccc1` (stereo unspecified) as the molecule, how does the growth inhibition read?
Answer: 99% (active)

Question: With `CCOc1ccc(NC(=O)C2=C(C)NC(C)=C(C(=O)Nc3ccc(OCC)cc3)C2c2cccc([N+](=O)[O-])c2)cc1` as the molecule, how does the growth inhibition read?
Answer: 96% (active)

Question: For `CN(C)CCOC1(Cc2ccc(F)cc2)CCC(C(C)(C)C)CC1` (stereo unspecified), which growth inhibition is on record?
Answer: -1% (inactive) and 92% (active)

Question: With `CC1(C)CC(=O)C(/C=N/c2nc(-c3ccccc3)cs2)=C(O)C1` as the molecule, how does the growth inhibition read?
Answer: 32% (inactive)

Question: Which growth inhibition does the source give for `CC(=O)Nc1ccc2c(c1)Cc1cc(N=C3C=CC(=O)O3)ccc1-2` here?
Answer: 99% (active)

Question: With `O=C1C=C(Cl)C(=O)C(c2ccc(Cl)cc2)=C1` as the molecule, how does the growth inhibition read?
Answer: 99% (active)

Question: With `CNCCCNc1c2ccccc2nc2cccc([N+](=O)[O-])c12` as the molecule, how does the growth inhibition read?
Answer: 97% (active)

Question: For `CCCCCCCCCCCC(O)S(=O)(=O)O` (stereo unspecified), which growth inhibition is on record?
Answer: -23% (inactive)

Question: Which growth inhibition does the source give for `CC(C)OC(=O)c1ccc(CCc2cc(O)c(Br)cc2O)cc1` here?
Answer: 99% (active)

Question: With `CCc1cc(O)c(Cl)c(C)c1Cl` as the molecule, how does the growth inhibition read?
Answer: 86% (active)

Question: Which growth inhibition does the source give for `CSc1nc(C)c(CCOC(C)=O)c(N=P(c2ccccc2)(c2ccccc2)c2ccccc2)n1` here?
Answer: 3% (inactive)

Question: For `CS(=O)(=O)SCc1ccc([N+](=O)[O-])cc1`, which growth inhibition is on record?
Answer: 96% (active)

Question: Which growth inhibition does the source give for `COC1=C(OC)C(=O)C(Sc2ccc3ccccc3c2)=CC1=O` here?
Answer: 98% (active)

Question: With `COc1nc2c(c(=O)n1C)N=C(c1ccccc1)[C@H](C(CC(=O)c1ccccc1)c1ccccc1)C(c1ccccc1)N2` (stereo partly specified) as the molecule, how does the growth inhibition read?
Answer: 94% (active)

Question: Which growth inhibition does the source give for `Cc1cc(-c2cc(C)c(O)c(C(C)(C)C)c2)cc(C(C)(C)C)c1O` here?
Answer: 98% (active) and 91% (active)

Question: For `Nc1cc(N)c(N=Nc2cccc3c(S(=O)(=O)O)cccc23)cc1N=Nc1cc([N+](=O)[O-])ccc1O`, which growth inhibition is on record?
Answer: 69% (inactive)

Question: With `Nc1ccc(F)cc1S` as the molecule, how does the growth inhibition read?
Answer: 99% (active)

Question: For `Brc1ccccc1-c1ncc(-c2ccccc2)o1`, which growth inhibition is on record?
Answer: 98% (active)

Question: With `COc1cc(C2SCC(=O)N2c2ccc(-c3ccc(-n4c(-c5ccccc5)nc5ccccc5c4=O)cc3)cc2)ccc1O` (stereo unspecified) as the molecule, how does the growth inhibition read?
Answer: 21% (inactive)

Question: Which growth inhibition does the source give for `Nc1ncnc2c1ncn2C1OC(CO)CC1O` (stereo unspecified) here?
Answer: 92% (active) and 91% (active)

Question: For `COc1cc(CSc2ccc(O)cc2)cc(O)c1O`, which growth inhibition is on record?
Answer: -6% (inactive)

Question: With `CCOC(=O)C1N=[N+](c2ccccc2)C(=O)/C1=C\n1c(=S)[nH]c2ccc([N+](=O)[O-])cc21` (stereo unspecified) as the molecule, how does the growth inhibition read?
Answer: 96% (active)

Question: For `CNC(=O)OCc1c(COC(=O)NC)c2n(c1C)-c1ccc(OC)cc1CCC2`, which growth inhibition is on record?
Answer: 99% (active)

Question: With `O=C(NNc1ccccc1)c1ccc(Cl)c(Cl)c1` as the molecule, how does the growth inhibition read?
Answer: 3% (inactive)

Question: With `Cc1ccc(CC2(OCCN(C)C)CCC(C(C)(C)C)CC2)cc1` (stereo unspecified) as the molecule, how does the growth inhibition read?
Answer: 99% (active) and 93% (active)

Question: For `C[C@]12CC[C@H](O)CC1=CC[C@@H]1C2CC[C@]2(C)C(=O)NC(=O)CC12` (stereo partly specified), which growth inhibition is on record?
Answer: 82% (active)

Question: Which growth inhibition does the source give for `CCCC/C=C/C(C)(C(=O)OCC)C(=O)OCC` here?
Answer: 16% (inactive)

Question: For `CCc1c(Cl)c(C)cc(O)c1Cl`, which growth inhibition is on record?
Answer: 94% (active)

Question: For `O=C(/C=C(/c1ccccc1)N1CCCCC1)c1ccccc1`, which growth inhibition is on record?
Answer: 84% (active)

Question: For `CCCC(=O)Oc1ccc(/C=N/NC(N)=S)nc1`, which growth inhibition is on record?
Answer: 89% (active)

Question: For `CCc1nc2ccc(NCCN(C)C)c3c(=O)c4ccccc4n1c23`, which growth inhibition is on record?
Answer: 40% (inactive)

Question: For `Cc1sc2ccc3ccccc3c2[n+]1C`, which growth inhibition is on record?
Answer: 61% (inactive) and -2% (inactive)

Question: For `COc1c(O)c(C=O)c(Br)c(C=O)c1O`, which growth inhibition is on record?
Answer: 98% (active)

Question: With `Cc1ccc(Cl)cc1NC(=O)OCCN(C)C(=O)Nc1cc(Cl)ccc1C` as the molecule, how does the growth inhibition read?
Answer: 93% (active)

Question: For `Cc1nc2ccccc2nc1NNc1ccccc1`, which growth inhibition is on record?
Answer: 39% (inactive)
